High-throughput results from PubChem.
IL-1B inflam inh = blocks inflammasome-driven IL-1 beta release | 360,000 tested, 4.7% active | THP-1 LPS/ATP IL-1B secretion, AlphaLISA, 16 h; hits give low values | activity change, % at 57.5 µM; in the data active = activity change below about -50%; inconclusive = mostly about -30% to -49%
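THP-1 cells pretreated 1 hr with compounds (up to 57.5 uM final), then stimulated with LPS (250 ng/mL final) plus ATP (1.25 mM final); secreted IL-1B measured by AlphaLISA after 16 hr, decreased signal indicating inhibition.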
HT1080 IDH1KD tx = toxicity to HT-1080 IDH1 knockdown cells (counter line) | HT-1080 IDH1 knockdown viability, ATP luminescence, 48 h | Potency, µM (series often up to 46.1 µM), inactives show at the top dose activity, negative = toxicity, most hits filed as cytotoxic | 360,000 tested, 2% active;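 also: potency is read from the fitted curve at half-maximal effect; 0% = DMSO wells and -100% = cell-free medium wells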
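HT-1080-IDH1KD cells (IDH1 knocked down), 750/well in RPMI with 5% FBS, treated with compound 48 h at 37 degrees C. Viability by CellTiter-Glo luminescence, normalised to DMSO and no-cell wells; concentration-response curves classed.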
HT1080NT lethal = kills 2HG-producing HT-1080-NT fibrosarcoma cells; HT-1080-NT fibrosarcoma viability, CellTiter-Glo ATP luminescence, 48 h; Potency, µM (doses to about 46.1 µM), for the others: at the top dose activity, negative = less viability, most hits filed as cytotoxic; 360,000 tested, 1.6% active; AID 686970;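 also: NT is the 2HG producing partner of a matched IDH1 knockdown line; potency is read from the fitted curve at half-maximal effect; 0% = DMSO-treated cells and -100% = media-only wells without cells; nearly all actives have a fitted effect of over 55% in size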
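Viability of the 2HG-overproducing fibrosarcoma line after 48 hours of compound exposure at 37 degrees C was determined by luminescence with CellTiter-Glo, and concentration-effect curves were then fitted and categorized.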
DT40 TDP1 no CPT = qHTS for Inhibitors of human tyrosyl-DNA phosphodiesterase 1 (TDP1): qHTS in cells in absence of CPT. DT40 Tdp1-/- hTDP1 cells, no CPT, ATP luminescence, 48 h. Potency, µM (titrated, usually from 46.2 µM), without a hit: top-dose activity change, negative = growth inhibition, actives largely listed as inhibitors. 420,000 tested, 15% active. AID 686978, 2013; also: potency is read from the fitted curve at half-maximal effect; nearly all actives have a fitted effect of over 55% in size
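Camptothecin absent (DMSO only). Human TDP1-complemented DT40 knockout cells, 400 cells/well, 37 °C for minimum 48 hr; ATP measured via CellTiter-Glo, 30 min dark incubation, luminescence.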
uPA surface inh = inhibitors of cell surface uPA generation; 330,000 tested, 0.31% active; cell surface uPA generation assay, qHTS; Potency, µM (top dose mostly 38.3 µM), inactives show at the top dose activity change, negative = inhibition, most hits filed as inhibitors; AID 540303; active = well fitted inhibition curve with a large enough effect; inconclusive = small, poorly fitted or top-dose-only effect; inactive = no such curve, though single readings can be large or run the other way; tested in mouse RAW 264.7 cells; also: potency is read from the fitted curve at half-maximal effect; nearly all actives have a fitted effect of over 55% in size
TDP1 cell CPT = growth inhibition of DT40 Tdp1-/-;hTDP1 cells with camptothecin (screen for TDP1 inhibitors) | Potency, µM (highest dose often 46.2 µM), without a hit: top-dose activity change, negative = growth inhibition, hits mostly inhibitors | 420,000 tested, 12% active | chicken DT40 Tdp1-/-;hTDP1 cells + 20 nM CPT, ATP luminescence, 48 h; also: potency is read from the fitted curve at half-maximal effect; nearly all actives have a fitted effect of over 55% in size
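Chicken DT40 Tdp1-/- cells stably complemented with human TDP1 were seeded at 400 cells/well in medium containing 20 nM camptothecin, exposed to pin-transferred compounds, and grown at 37 °C for at least 48 hr. Viability was read as ATP luminescence.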
Active calls of the source: *. Compounds with a hit are over-represented: about 19% of the library has one in this group of screens. Unless noted, calls follow the shape of the dose curve; as a rule, active = well fitted curve in the direction sought with a large enough effect; inconclusive = small, poorly fitted or top-dose-only effect, or another doubt; inactive = no such curve, though single readings can be large; an effect the other way counts as inactive or inconclusive. Unless noted, % is scaled to controls: 0 for no effect and ±100 for the full control effect.

For O=C(CS(=O)(=O)c1ccccc1)c1ccc2c(c1)OCCO2 the results were IL-1B inflam inh -4, HT1080 IDH1KD tx 3%, HT1080NT lethal 1%, DT40 TDP1 no CPT 18µM*, uPA surface inh 3% and TDP1 cell CPT 15µM*.
`COc1cccc(CNC(=O)CCCc2nnc3n(C)c(=O)c4sccc4n23)c1` gave IL-1B inflam inh -8, HT1080 IDH1KD tx -1%, HT1080NT lethal 1%, DT40 TDP1 no CPT -15%, uPA surface inh -5% and TDP1 cell CPT -27%.
For COc1ccc(CNC(=O)C2CCCN2C(=O)Nc2cccc(Cl)c2)cc1 (stereo not given) the results were IL-1B inflam inh -9, HT1080 IDH1KD tx 1%, HT1080NT lethal 0%, DT40 TDP1 no CPT inconclusive and TDP1 cell CPT -16%.
Screening COc1ccc(N)c2c1C(=O)c1ccccc1C2=O returned IL-1B inflam inh -85*, HT1080 IDH1KD tx -24%, HT1080NT lethal -9%, DT40 TDP1 no CPT inconclusive, uPA surface inh -8% and TDP1 cell CPT inconclusive.
`CCc1nc(Nc2ccc(F)c(Cl)c2)c2c3c(sc2n1)CCCC3` gave DT40 TDP1 no CPT 5.8µM* and TDP1 cell CPT 5.8µM*.
OC[C@@H](O)[C@H](O)C(/C=N/Nc1ccccc1)=N\Nc1ccccc1 was read as IL-1B inflam inh -19, HT1080 IDH1KD tx inconclusive, HT1080NT lethal inconclusive, DT40 TDP1 no CPT inconclusive, uPA surface inh -2% and TDP1 cell CPT -26%.
Screening O=S(=O)(c1ccc2nc(Nc3ccc(F)cc3)ccc2c1)N1CCCC1 returned DT40 TDP1 no CPT -26% and TDP1 cell CPT 7%.
COc1ccc(-c2ccc(C(C)=O)cc2)cc1[C@H]1[C@H]2C=CC[C@@H](C)[C@@H]2C(=O)N1Cc1ccccc1 was read as IL-1B inflam inh 37, HT1080 IDH1KD tx 3%, HT1080NT lethal 14%, DT40 TDP1 no CPT 16µM*, uPA surface inh inconclusive and TDP1 cell CPT 23µM*.
Screening N#C/C(=C\Nc1ccc2cn[nH]c2c1)c1nc(-c2ccccc2)cs1 returned IL-1B inflam inh 15, HT1080 IDH1KD tx inconclusive, HT1080NT lethal inconclusive, DT40 TDP1 no CPT 16µM*, uPA surface inh -2% and TDP1 cell CPT inconclusive.
Screening Cn1nccc1C(=O)N1CCc2c([nH]c3ccccc23)C1c1ccc(F)cc1 (stereo not given) returned IL-1B inflam inh -12, HT1080 IDH1KD tx -14%, HT1080NT lethal 0%, DT40 TDP1 no CPT -7%, uPA surface inh 8% and TDP1 cell CPT -14%.
For CCOC(=O)C(C)Oc1cccc2c(=O)n(CC(=O)NCCc3ccccc3)ccc12 (stereo not given) the results were IL-1B inflam inh -53*, HT1080 IDH1KD tx -8%, HT1080NT lethal -1%, DT40 TDP1 no CPT 18%, uPA surface inh -4% and TDP1 cell CPT -15%.
`Cn1cc([N+](=O)[O-])c(C(=O)Nc2ccc(C(=O)N3CCCCC3)cc2)n1` gave HT1080 IDH1KD tx 23µM*, HT1080NT lethal inconclusive, DT40 TDP1 no CPT 0%, uPA surface inh 3% and TDP1 cell CPT -4%.
CCCNC(=O)C1(C)CCCN(C(=O)CN2C(=O)c3ccccc3C2=O)C1 (stereo not given) was read as IL-1B inflam inh 15, HT1080 IDH1KD tx 16%, HT1080NT lethal 18%, DT40 TDP1 no CPT 8% and TDP1 cell CPT 4%.
Screening COc1cccc(N2CC(O)=C(c3nc4ccccc4s3)C2=N)c1 returned IL-1B inflam inh 61, HT1080 IDH1KD tx inconclusive, HT1080NT lethal inconclusive, DT40 TDP1 no CPT 1.5µM*, uPA surface inh inconclusive and TDP1 cell CPT 1.6µM*.
CN1CCN(c2ncc3nc(-c4ccccc4)c(=O)n(Cc4cccs4)c3n2)CC1 was read as DT40 TDP1 no CPT 16µM* and TDP1 cell CPT inconclusive.
CCOC(=O)C(NCCc1ccccc1F)(NC(C)=O)C(F)(F)F (stereo not given) was read as IL-1B inflam inh 13, HT1080 IDH1KD tx 14%, HT1080NT lethal 11%, DT40 TDP1 no CPT -3%, uPA surface inh 2% and TDP1 cell CPT -13%.
For CC(C)Oc1ccc(Nc2ncnc3ccccc23)cc1 the results were IL-1B inflam inh -154*, HT1080 IDH1KD tx 2%, HT1080NT lethal -2%, DT40 TDP1 no CPT inconclusive, uPA surface inh 1% and TDP1 cell CPT inconclusive.
CCN(C[C@H]1N[C@@](CC)(C(=O)OC)[C@H]2C(=O)N(C)C(=O)[C@@H]12)C(=O)Nc1ccc(C)cc1 was read as IL-1B inflam inh 37, HT1080 IDH1KD tx 6%, HT1080NT lethal 6%, DT40 TDP1 no CPT -13%, uPA surface inh 5% and TDP1 cell CPT 7%.
`CN(C)CC/C=C1\c2cc(Cl)ccc2Sc2cc(F)c(F)cc21` gave IL-1B inflam inh -11, HT1080 IDH1KD tx -17%, HT1080NT lethal inconclusive, DT40 TDP1 no CPT 23µM*, uPA surface inh -18% and TDP1 cell CPT inconclusive.
`CCN(C(=O)COC(=O)c1cccc2ccccc12)c1c(N)n(Cc2ccccc2)c(=O)[nH]c1=O` gave IL-1B inflam inh inconclusive, HT1080 IDH1KD tx -4%, HT1080NT lethal -6%, DT40 TDP1 no CPT 0%, uPA surface inh -3% and TDP1 cell CPT -20%.
`CCOC(=O)C(C)Oc1cccc2c(=O)n(CC(=O)NCc3ccc(F)cc3)ccc12` (stereo not given) gave IL-1B inflam inh 84, HT1080 IDH1KD tx 0.58µM*, HT1080NT lethal inconclusive, DT40 TDP1 no CPT 0.73µM*, uPA surface inh 0.32µM* and TDP1 cell CPT 0.82µM*.
Screening Cc1ccc(C(C)(C)C)c(SCC(=O)Nc2nnc(C)s2)c1 returned IL-1B inflam inh 1, HT1080 IDH1KD tx -14%, HT1080NT lethal 3%, DT40 TDP1 no CPT -12%, uPA surface inh -1% and TDP1 cell CPT 2%.
`CCOC(=O)/C=C(\C)Sc1cc(=O)oc2ccccc12` gave IL-1B inflam inh -52*, HT1080 IDH1KD tx 16µM*, HT1080NT lethal 15µM*, DT40 TDP1 no CPT 21µM*, uPA surface inh -14% and TDP1 cell CPT 23µM*.
`COc1ccccc1OCCCOc1ccc(/C=C2\SC(=O)NC2=O)cc1OC` gave IL-1B inflam inh -6, HT1080 IDH1KD tx inconclusive, HT1080NT lethal -28%, DT40 TDP1 no CPT 13µM*, uPA surface inh -5% and TDP1 cell CPT 16µM*.
For COC(=O)c1ccccc1NS(=O)(=O)c1c(C)noc1C the results were IL-1B inflam inh 11, HT1080 IDH1KD tx 6%, HT1080NT lethal 8%, DT40 TDP1 no CPT 23%, uPA surface inh -3% and TDP1 cell CPT -16%.
